Calls of active or inactive are those of the source.
Assays:
[1] = optical density shifts of acrAB sulA E. coli – strain DRC41, OD650, 48 h, E. coli filamentation inducer project, primary screen (AID 1152); settings: higher = more signal, called active from +8 up or from −8 down;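 note: E. coli MC1000 strain DRC41 lacking acrAB efflux pump and sulA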
[2] = probe aLefty1 binding on compound microarray – biochemical, small-molecule microarray, 635/667 nm fluorescence, primary screen (AID 1153); settings: higher = more signal;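 note: score merges spot fluorescence with signal-to-noise ratio from the scanned slide images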
[3] = plasmodial surface anion channel blockers, osmotic lysis – cell-based, P. falciparum Indochina, OD700, 1 h, primary screen (AID 1154); settings: P. falciparum Indochina infected RBC osmotic lysis, higher = more signal, called active from +8 up or from −8 down
[4] = plasmodial surface anion channel blockers, osmotic lysis – cell-based, P. falciparum Indochina, OD700, 2 h, primary screen (AID 1155);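 note: lysis reports solute entry through the parasite surface anion channel PSAC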; settings: P. falciparum Indochina infected erythrocytes, higher = more signal, called active from +8 up or from −8 down
[5] = changes in parasitized red cell lysis, either direction – P. falciparum Indochina, OD700, 3 h, PSAC antagonist project, primary screen (AID 1156); settings: P. falciparum-infected erythrocytes, osmotic lysis, higher = more signal, called active from +8 up or from −8 down
[6] = plasmodial surface anion channel blockers, osmotic lysis – cell-based, P. falciparum Indochina, OD700, 18 h, primary screen (AID 1157); settings: P. falciparum Indochina infected erythrocytes, osmotic lysis OD700, 18 h; higher = more signal, called active from +8 up or from −8 down
[7] = S6 kinase pathway phospho-S6 level changes – cell-based, A549, cytoblot, luminescence, serum-stimulated, primary screen (AID 1158); settings: 5 h, higher = more signal;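 note: serum-stimulated A549 lung adenocarcinoma cells; signal is phosphorylated S6 detected by cytoblot immunostaining with HRP secondary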
[8] = target: NADPH oxidase 2 (Homo sapiens) (UniProt P04839); test: compounds shifting NOX2 Amplex Red fluorescence – cell-based, HEK293-NOX2, PMA-stimulated, NOX inhibitor project, primary screen (AID 1159); settings: 45 min, higher = more signal, called active from +8 up or from −8 down; note: test concentration not given here
[9] = target: NADPH oxidase 4 (Homo sapiens) (UniProt Q9NPH5); test: compounds shifting NOX4 Amplex Red fluorescence – cell-based, HEK293-NOX4, tetracycline-induced, NOX inhibitor project, primary screen (AID 1160); settings: HEK293-NOX4, Amplex Red H2O2 fluorescence, 45 min; higher = more signal, called active from +8 up or from −8 down
[10] = target: NADPH oxidase 5 (Homo sapiens) (UniProt Q96PH1); test: compounds shifting NOX5 Amplex Red fluorescence – cell-based, HEK293-NOX5, NOX inhibitor project, primary screen (AID 1161); settings: HEK293-NOX5, ionomycin, 45 min, higher = more signal
[11] = compound effects on lung adenocarcinoma cell viability – A549, calcein-AM fluorescence, 48 h, basal, profiling panel (AID 1162); settings: higher = more signal; note: test concentration not given here
[12] = compound effects on differentiated 3T3-L1 adipocyte viability – cell-based, 3T3-L1 adipocytes, calcein-AM fluorescence, 48 h, basal, profiling panel (AID 1163); settings: 3T3-L1 adipocytes viability, higher = more signal; note: test concentration not given here
[13] = compound effects on hepatocellular carcinoma cell viability – HepG2, calcein-AM fluorescence, 48 h, basal, profiling panel (AID 1164); settings: higher = more signal; note: test concentration not given here
[14] = compound effects on multiple myeloma cell viability – MM1S, calcein-AM fluorescence, 48 h, basal, profiling panel (AID 1165); settings: higher = more signal;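 note: viability of MM1S multiple myeloma cells under basal unstimulated conditions; test concentration not given here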
[15] = calcein-AM signal in unstimulated myeloma cells – cell-based, calcein-AM fluorescence, 48 h, PK04 Diversity Set, profiling panel (AID 1166); settings: RPMI8226 myeloma viability, higher = more signal;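 note: cells grown under basal conditions without added stimulus; test concentration not given here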
[16] = JC-1 mitochondrial signal, unstimulated HepG2 cells – cell-based, JC-1 fluorescence, 24 h, 100 nL compound, profiling panel (AID 1167); settings: HepG2 mitochondrial potential, higher = more signal; note: test concentration not given here
[17] = JC-1 mitochondrial signal, unstimulated adipocytes – cell-based, JC-1 fluorescence, 3T3-L1 adipocytes, 24 h, 100 nL compound, profiling panel (AID 1168); settings: JC-1 mitochondrial fluorescence, higher = more signal, called active from +8 up or from −8 down; note: test concentration not given here
[18] = JC-1 mitochondrial signal, unstimulated myeloma cells – cell-based, JC-1 fluorescence, RPMI8226, 24 h, 100 nL compound, profiling panel (AID 1169); settings: JC-1 mitochondrial potential fluorescence, higher = more signal; note: test concentration not given here
[19] = JC-1 mitochondrial signal, unstimulated MM1S myeloma – cell-based, JC-1 fluorescence, 24 h, 100 nL compound, profiling panel (AID 1170); settings: MM1S mitochondrial potential, higher = more signal; note: test concentration not given here
[20] = resazurin metabolic signal in A549 cells – cell-based, resazurin fluorescence, 24 h, PK04 Diversity Set, profiling panel (AID 1171); settings: A549 viability, higher = more signal, called active from +8 up or from −8 down; note: test concentration not given here

NADPH oxidase 4 (Homo sapiens), sequence (Q9NPH5 whole entry, looked up): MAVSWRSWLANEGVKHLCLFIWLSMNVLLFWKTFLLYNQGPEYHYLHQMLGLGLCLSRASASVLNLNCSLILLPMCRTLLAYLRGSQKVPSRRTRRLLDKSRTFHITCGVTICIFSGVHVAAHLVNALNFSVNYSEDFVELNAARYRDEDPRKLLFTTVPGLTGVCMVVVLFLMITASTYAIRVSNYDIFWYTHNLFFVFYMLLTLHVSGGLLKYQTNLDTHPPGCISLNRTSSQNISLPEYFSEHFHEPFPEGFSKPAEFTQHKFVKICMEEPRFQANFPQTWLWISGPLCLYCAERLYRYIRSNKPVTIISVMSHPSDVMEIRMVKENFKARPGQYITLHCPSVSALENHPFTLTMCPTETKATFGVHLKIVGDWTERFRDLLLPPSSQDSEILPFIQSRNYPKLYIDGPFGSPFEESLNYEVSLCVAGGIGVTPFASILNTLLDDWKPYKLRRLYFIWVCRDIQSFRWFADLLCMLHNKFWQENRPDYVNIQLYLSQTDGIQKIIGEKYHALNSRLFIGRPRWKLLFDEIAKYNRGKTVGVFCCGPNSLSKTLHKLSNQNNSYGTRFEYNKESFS
NADPH oxidase 2 (Homo sapiens), sequence (P04839 whole entry, looked up): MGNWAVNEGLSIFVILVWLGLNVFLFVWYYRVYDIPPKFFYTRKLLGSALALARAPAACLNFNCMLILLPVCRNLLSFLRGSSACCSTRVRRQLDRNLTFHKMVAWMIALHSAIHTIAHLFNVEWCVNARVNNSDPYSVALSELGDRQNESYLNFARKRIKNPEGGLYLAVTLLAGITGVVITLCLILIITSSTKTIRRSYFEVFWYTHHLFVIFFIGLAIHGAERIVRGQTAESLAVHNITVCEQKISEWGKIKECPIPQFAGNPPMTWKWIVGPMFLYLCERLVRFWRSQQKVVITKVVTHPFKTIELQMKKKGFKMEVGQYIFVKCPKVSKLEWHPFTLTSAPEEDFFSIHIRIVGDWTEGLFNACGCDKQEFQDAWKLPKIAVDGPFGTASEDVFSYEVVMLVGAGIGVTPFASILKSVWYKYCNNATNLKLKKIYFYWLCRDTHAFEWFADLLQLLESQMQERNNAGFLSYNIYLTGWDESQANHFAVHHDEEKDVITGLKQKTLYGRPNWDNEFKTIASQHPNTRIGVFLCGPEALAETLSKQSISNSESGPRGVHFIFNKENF
NADPH oxidase 5 (Homo sapiens), sequence (Q96PH1 whole entry, looked up): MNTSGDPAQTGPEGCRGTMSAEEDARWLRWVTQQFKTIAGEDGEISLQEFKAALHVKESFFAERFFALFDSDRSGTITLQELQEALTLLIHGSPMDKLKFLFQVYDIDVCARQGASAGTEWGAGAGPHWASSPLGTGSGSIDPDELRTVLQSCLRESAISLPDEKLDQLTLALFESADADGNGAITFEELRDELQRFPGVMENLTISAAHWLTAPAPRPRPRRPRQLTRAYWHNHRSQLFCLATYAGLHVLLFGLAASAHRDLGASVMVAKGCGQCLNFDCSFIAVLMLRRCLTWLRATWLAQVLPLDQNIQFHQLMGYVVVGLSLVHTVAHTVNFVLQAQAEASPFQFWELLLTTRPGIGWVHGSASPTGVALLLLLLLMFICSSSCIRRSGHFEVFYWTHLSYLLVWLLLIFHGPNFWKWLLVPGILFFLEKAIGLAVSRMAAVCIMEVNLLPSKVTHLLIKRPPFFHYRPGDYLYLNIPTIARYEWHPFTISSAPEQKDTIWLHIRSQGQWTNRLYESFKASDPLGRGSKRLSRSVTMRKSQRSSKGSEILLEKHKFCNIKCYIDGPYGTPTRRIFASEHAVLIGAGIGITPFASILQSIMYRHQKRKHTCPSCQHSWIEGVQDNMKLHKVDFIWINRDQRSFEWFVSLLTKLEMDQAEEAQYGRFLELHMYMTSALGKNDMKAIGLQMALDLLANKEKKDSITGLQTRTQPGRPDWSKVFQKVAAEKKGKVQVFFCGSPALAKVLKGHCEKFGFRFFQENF

Structure (SMILES)	z-score [1]	composite z-score [2]	z-score [3]	z-score [4]	z-score [5]	z-score [6]	z-score [7]	z-score [8]	z-score [9]	z-score [10]	z-score [11]	z-score [12]	z-score [13]	z-score [14]	z-score [15]	z-score [16]	z-score [17]	z-score [18]	z-score [19]	z-score [20]
CC1CC/C=C\[C@H]2OC34C=CCN(c5ccc6ccccc6c5)C(=O)[C@H]3N(C(CO)C(C)C)C(=O)[C@@H]4C2C(=O)O1 (stereo not given in full)	-0.488 (inactive)	0.245	4.35 (inactive)	1.06 (inactive)	1.01 (inactive)	0.674 (inactive)	-0.526	1.49 (inactive)	-0.0631 (inactive)	1.68	0.534	-0.443	0.468	0.36	0.251	0.356	-0.328 (inactive)	0.145	-0.158	-0.294 (inactive)
CC(C)CN1C(=O)[C@@]2(c3ccc([N+](=O)[O-])cc3)CC(=O)N(CC34CC5CC(CC(C5)C3)C4)[C@@H]2c2ccc(CO)cc21	0.193 (inactive)	0.129	1.17 (inactive)	-0.377 (inactive)	0.0846 (inactive)	-1.17 (inactive)	2.01	-0.187 (inactive)	-0.981 (inactive)	-0.986	-0.181	1.04	-0.744	-0.0484	-0.544	-0.849	-0.316 (inactive)	0.833	-2.29	-0.186 (inactive)
NC(=O)NCC#Cc1ccc2c(c1)[C@]1(C(=O)N2)[C@H](C(=O)Nc2nc3ccccc3s2)[C@H]2C(=O)O[C@H](c3ccccc3)[C@H](c3ccccc3)N2[C@@H]1c1ccc(O)cc1	0.996 (inactive)	0.315	2.92 (inactive)	2.35 (inactive)	0.962 (inactive)	1.19 (inactive)	-0.0609	-0.23 (inactive)	-1.27 (inactive)	0.16	0.234	1.28	0.28	-0.614	0.76	-3.35	0.588 (inactive)	-0.937	-1.9	1.78 (inactive)
C=CC[C@@]1(C(=O)O)N=C(c2ccc(OCCCO)cc2)O[C@@H]1c1ccccc1	0.938 (inactive)	-0.146	11.5 (active)	0.526 (inactive)	0.208 (inactive)	0.568 (inactive)	0.0003	0.0822 (inactive)	1.25 (inactive)	0.448	0.819	-0.563	1.59	0.576	-0.252	0.89	0.995 (inactive)	-0.462	-0.341	0.353 (inactive)
COCCCNC(=O)[C@@H]1c2ccccc2C(=O)N(Cc2ccccc2C(F)(F)F)[C@H]1c1ccc(CO)cc1	0.938 (inactive)	-0.198	1.14 (inactive)	0.165 (inactive)	0.0034 (inactive)	-0.0633 (inactive)	0.0987	-0.214 (inactive)	0.732 (inactive)	0.498	2.1	1.29	1	0.7	0.237	2.55	-0.0216 (inactive)	-0.213	0.872	1.8 (inactive)
O=C(O)[C@]1(Cc2ccccc2)N=C(c2ccc(OCCCO)cc2)O[C@@H]1c1ccccc1	0.585 (inactive)	0.104	5.03 (inactive)	-0.125 (inactive)	-1.2 (inactive)	0.0743 (inactive)	-0.174	0.26 (inactive)	0.674 (inactive)	0.914	1.07	-1.44	0.493	0.427	0.261	-0.121	0.766 (inactive)	-0.833	-0.38	0.455 (inactive)
COCCOC(=O)N1C(=O)[C@@]2(c3cc(C#CC4(O)CCCCCC4)ccc31)[C@H](C(N)=O)[C@H]1C(=O)O[C@H](c3ccccc3)[C@H](c3ccccc3)N1[C@@H]2c1ccc(O)cc1	-0.342 (inactive)	-0.0186	1.7 (inactive)	-0.269 (inactive)	2.21 (inactive)	-0.125 (inactive)	-0.0551	0.649 (inactive)	0.547 (inactive)	0.85	1.47	0.521	0.412	-2.88	-3.95	-0.0298	-0.62 (inactive)	-0.522	-1.25	0.394 (inactive)
O=c1cccc(-c2cccc(Cl)c2)o1	0.457 (inactive)	-0.0057	25.8 (active)	10.2 (active)	-0.51 (inactive)	1.27 (inactive)	-0.717	-0.16 (inactive)	-1.92 (inactive)	-0.541	-1.09	-0.164	-0.0227	-0.345	-0.895	-0.687	0.308 (inactive)	0.86	-0.024	0.0053 (inactive)
Cc1c(NC(=O)/C(C#N)=C/C=C/c2ccc(N(C)C)cc2)c(=O)n(-c2ccccc2)n1C	0.504 (inactive)	0.628	16.3 (active)	2.8 (inactive)	-0.164 (inactive)	0.89 (inactive)	-0.466	-2.41 (inactive)	-1.51 (inactive)	-0.807	0.284	0.257	0.175	0.232	0.285	-0.545	2.26 (inactive)	-0.665	1.64	0.765 (inactive)
Cc1ccc(S[C@]2(C(=O)NC3CC3)CC(=O)N(Cc3ccccc3Cl)[C@@H]2c2ccc(CO)cc2I)cc1	0.386 (inactive)	0.191	6.9 (inactive)	0.789 (inactive)	0.796 (inactive)	0.0589 (inactive)	-0.331	1.53 (inactive)	-1.86 (inactive)	1.12	0.0293	0.0656	0.556	-2.36	-2.05	0.474	0.515 (inactive)	-0.498	-1.45	-0.889 (inactive)
CCOC(=O)C1=CC[C@@H](c2ccc([N+](=O)[O-])cc2)N(S(=O)(=O)c2ccc(C)cc2)[C@H]1c1ccccc1	-0.785 (inactive)	0.206	2.13 (inactive)	1.6 (inactive)	0.106 (inactive)	0.903 (inactive)	-0.543	1.46 (inactive)	1.1 (inactive)	1.43	-0.143	-0.786	0.239	-0.767	-0.281	2.35	-0.233 (inactive)	1.21	-1.25	0.807 (inactive)
CN(C)CCCNC(=O)[C@@H]1c2ccccc2C(=O)N(CC23CC4CC(CC(C4)C2)C3)[C@H]1c1ccc(CO)cc1	0.0377 (inactive)	-0.262	1.1 (inactive)	0.964 (inactive)	0.648 (inactive)	1.09 (inactive)	-0.245	-2.04 (inactive)	-0.633 (inactive)	-0.657	-0.104	0.195	-0.99	-3.75	-1.91	1.44	-0.211 (inactive)	-0.296	-1.73	1.21 (inactive)
C=CC[C@@H](OC(=O)Nc1ccc(OC)cc1)c1ccc(OCCO)cc1	-0.14 (inactive)	-0.0638	19.5 (active)	3.12 (inactive)	-0.149 (inactive)	0.894 (inactive)	0.0966	-4.11 (inactive)	-1.4 (inactive)	-2.78	-0.176	0.048	0.587	-1.2	-2.53	-1.92	-0.451 (inactive)	-0.052	0.19	0.213 (inactive)
CCN(CC)c1ccc(N2CC=CC34O[C@@H]5/C=C\CCC(C)OC(=O)C5[C@H]3C(=O)N(CCO)[C@@H]4C2=O)cc1 (stereo not given in full)	-0.244 (inactive)	0.33	3.17 (inactive)	0.615 (inactive)	0.411 (inactive)	0.162 (inactive)	-0.369	-0.361 (inactive)	0.785 (inactive)	1.36	0.17	0.879	0.498	-0.379	-0.597	0.178	-0.905 (inactive)	-0.22	1.83	-0.857 (inactive)
NCCCCCCNC(=O)[C@H]1C[C@H]2C(=O)N[C@@H](Cc3ccccc3)C(=O)N2[C@H]1c1ccc(O)cc1	1.42 (inactive)	-0.0094	4.21 (inactive)	-0.243 (inactive)	0.731 (inactive)	-2.2 (inactive)	0.316	1.81 (inactive)	1.38 (inactive)	2.31	0.0513	0.565	-0.623	0.675	0.337	-0.424	0.0433 (inactive)	-1	-0.119	1.18 (inactive)
O=C(CCCCCCC(=O)Nc1ccccc1)N/N=C/c1ccccc1	-0.362 (inactive)	-0.24	24 (active)	10.9 (active)	0.0998 (inactive)	0.992 (inactive)	-0.0886	-0.3 (inactive)	-0.0411 (inactive)	-0.185	1.08	0.194	-0.371	-0.669	-0.419	-0.807	-0.498 (inactive)	-0.045	-0.593	0.589 (inactive)
COCCOC(=O)N1C(=O)[C@@]2(c3cc(C#Cc4ccc(OC)cc4)ccc31)[C@H](C(=O)N1CCN(c3ncccn3)CC1)[C@H]1C(=O)O[C@H](c3ccccc3)[C@H](c3ccccc3)N1[C@@H]2c1ccccc1OCCO	0.0325 (inactive)	0.406	2.79 (inactive)	2.29 (inactive)	0.641 (inactive)	1.07 (inactive)	-0.43	0.405 (inactive)	0.152 (inactive)	1.06	-0.457	0.0076	0.149	0.325	0.204	0.57	2.03 (inactive)	-0.403	-1.41	-0.785 (inactive)
CC(C)N1C(=O)[C@@]2(c3ccc([N+](=O)[O-])cc3)CC(=O)N(C3CCCCC3)[C@@H]2c2ccc(CO)cc21	0.0586 (inactive)	-0.672	-0.716 (inactive)	-0.465 (inactive)	-0.393 (inactive)	-0.334 (inactive)	0.254	-0.898 (inactive)	-0.363 (inactive)	-0.316	-0.0841	-0.0435	-0.647	-0.331	0.311	-0.0357	-0.14 (inactive)	-0.0593	-0.843	2.09 (inactive)

Reference: PubChem BioAssay
